FAS-TE inh – FAS thioesterase domain inhibitors, primary screen, biochemical, fluorescence intensity, uHTS. recombinant FAS-TE, OMFH fluorogenic substrate, fluorescence endpoint. 360,000 compounds, 0.67% hits. inhibition, % at 15 µM;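 active = compounds whose normalised, plate-corrected inhibition of enzyme fluorescence in the single-dose primary screen is 50% or more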
GRIN3A LBD mod – binders of NR3A ligand-binding domain, primary screen, biophysical, differential scanning fluorimetry, uHTS; NR3A LBD differential scanning fluorimetry, Tm shift; 0% = protein alone, 100% = glycine-bound protein; Glutamate receptor ionotropic, NMDA 3A (GRIN3A) ligand-binding domain; 340,000 compounds, 2.5% hits; AID 1259313, 2017; Tm shift relative to glycine control, % at 25 µM;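 active = melting temperature shift of at least 10% of the positive control shift, at one fixed dose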
aDG glyco act – activators of alpha-DG glycosylation, primary screen, uHTS, Pro5-aDG cells, AlphaScreen; alpha-DG glycosylation AlphaScreen (IIH6); 0% Pro5, 100% B10-LARGE cell signal; activation, % at 10 µM; 360,000 compounds, 0.22% hits;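 active = activation of at least 8% versus controls, or a plate z-score of at least 8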;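 note: Pro5 are CHO cells carrying HIG-tagged alpha-DG that lacks glycosylation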
ADAM17 inh – ADAM17 inhibitors, primary screen, biochemical, QFRET | Disintegrin and metalloproteinase domain-containing protein 17 (Homo sapiens), P78536 | inhibition, % at 6.95 µM | 370,000 compounds, 0.83% hits | recombinant ADAM17, EDANS/DABCYL FRET peptide cleavage;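 active = inhibition above the mean of compounds lying between control limits plus 3 SD, set per campaign, cut at about 8.5% in these data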
ADAM10 inh – human ADAM10 inhibitors, primary screen, biochemical, QFRET, HTS; recombinant ADAM10, EDANS/DABCYL FRET peptide cleavage, 3 h; inhibition, % at 7 µM; Disintegrin and metalloproteinase domain-containing protein 10 (Homo sapiens), O14672; 370,000 compounds, 0.62% hits;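 active = inhibition above a per-campaign cutoff equal to the mean of compounds falling between control-based bounds plus 3 SD, cut at about 20% in these data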
Target sequence (O14672 214-748 limits assumed): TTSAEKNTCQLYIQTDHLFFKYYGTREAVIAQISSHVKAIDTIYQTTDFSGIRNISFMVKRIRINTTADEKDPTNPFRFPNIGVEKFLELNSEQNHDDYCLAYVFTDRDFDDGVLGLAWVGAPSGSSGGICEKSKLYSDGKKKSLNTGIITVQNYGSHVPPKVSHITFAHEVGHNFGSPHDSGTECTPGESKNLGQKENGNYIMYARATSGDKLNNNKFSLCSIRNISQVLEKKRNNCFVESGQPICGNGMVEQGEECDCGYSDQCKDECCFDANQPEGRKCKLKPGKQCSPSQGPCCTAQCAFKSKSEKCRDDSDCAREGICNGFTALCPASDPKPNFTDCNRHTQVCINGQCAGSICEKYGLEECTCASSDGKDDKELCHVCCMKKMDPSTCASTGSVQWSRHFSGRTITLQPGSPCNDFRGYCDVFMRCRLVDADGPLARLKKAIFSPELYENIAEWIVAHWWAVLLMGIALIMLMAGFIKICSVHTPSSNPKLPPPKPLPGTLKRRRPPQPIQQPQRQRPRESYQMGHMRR
ADAM10 confirm – human ADAM10 inhibitors, confirmation, biochemical, QFRET, triplicate; shares compounds with ADAM10 inh; ADAM10 QFRET peptide cleavage, EDANS fluorescence; 2,100 compounds, 1% hits; inhibition, % at 6.95 µM; AID 743208, 2013;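 active = inhibition above about 20% chosen separately for each screening run, limit read from the data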
ADAM17 counter – ADAM17 inhibitors, counter-screen for ADAM10 exosite inhibitor project, biochemical, QFRET, high throughput | 2,100 compounds, 0.5% hits | AID 743214, 2013 | shares compounds with ADAM10 inh | inhibition, % at 6.95 µM | ADAM17 QFRET peptide cleavage, EDANS fluorescence;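 active = mean triplicate inhibition above the solvent-only control wells' mean plus 3 SD, cut at about 12% in these data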
ADAM10 ctr – ADAM10 inhibitors, counter-screen for ADAM17 exosite inhibitor project, biochemical, FRET, human ADAM10 | inhibition, % at 6.95 µM | recombinant ADAM10, EDANS/DABCYL FRET peptide cleavage, 3 h | AID 743256, 2014 | shares compounds with ADAM17 inh | 2,900 compounds, 47% hits;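 active = mean inhibition over the triplicate runs exceeds the activity threshold set in the earlier primary screen, cut at about 20% in these data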
ADAM17 confirm – ADAM17 inhibitors, hit retest, confirmation, biochemical, QFRET peptide cleavage. 2,900 compounds, 65% hits. shares compounds with ADAM17 inh. inhibition, % at 6.95 µM. recombinant ADAM17, EDANS/DABCYL QFRET peptide cleavage;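 active = mean inhibition across replicates above the hit cutoff set in the primary screen, cut at about 8.5% in these data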
A number is an active result; i = inactive; nt = not tested or not shown. In the library only some 4% were active in any assay of this set; here they are far more common.

SMILES	FAS-TE inh	GRIN3A LBD mod	aDG glyco act	ADAM17 inh	ADAM10 inh	ADAM10 confirm	ADAM17 counter	ADAM10 ctr	ADAM17 confirm
N#CCCN(C(=O)COC(=O)c1ccc(CNS(=O)(=O)c2ccc(F)c(Cl)c2)cc1)c1ccc(F)cc1	i	i	i	12	21	i	i	35	22
C=CCC(=O)N1CCCC(C(=O)c2ccc(Cl)cc2)C1 (stereo not given)	i	i	i	i	i	nt	nt	nt	nt
COc1ccc2nc(NC(=O)C3CCCN3S(=O)(=O)c3ccc(C)cc3)sc2c1 (stereo not given)	i	i	i	8.6	22	i	i	i	i
Cc1ccc(Oc2ccc(Cl)cc2N)cc1	i	i	i	i	i	nt	nt	nt	nt
CC(C)C[C@H](NC(=O)c1[nH]cnc1C(=O)N[C@@H](C)C(=O)OC(C)(C)C)C(=O)OC(C)(C)C	i	i	i	25	40	i	i	33	19
N/C(=N\OC(=O)c1ccccc1)c1cccnc1	i	i	i	i	i	nt	nt	nt	nt
COc1ccc(NC(C)c2cc(Cl)ccc2O)cc1 (stereo not given)	i	i	i	i	i	nt	nt	nt	nt
CC1(C(=O)Nc2ccc3c(c2)OCO3)Cc2c(-c3cccc(C(F)(F)F)c3)ccnc2O1 (stereo not given)	i	nt	i	10.2	21.2	i	i	24.1	13.0
COc1ccc(C(=O)N/N=C/c2cc(Br)ccc2O)cc1OC	i	i	i	i	i	nt	nt	nt	nt
COc1ccc(C(=O)OCC(=O)NCc2ccco2)cc1S(=O)(=O)N1CCN(c2cccc(Cl)c2)CC1	i	i	i	17	29	i	i	28	18
Oc1ccccc1C1SC(c2ccccc2O)SC(c2ccccc2O)S1 (stereo not given)	i	i	i	11	35	i	i	42	23
Cc1ccc(C)c(Nc2nc3c(S(=O)(=O)c4ccccc4)nnn3c3ccccc23)c1	i	i	i	i	i	nt	nt	nt	nt
COC(=O)Nc1ccc(S(=O)(=O)N2CCC(C(=O)N(C)C3CCCCC3)CC2)cc1	i	i	i	i	i	nt	nt	nt	nt
CCC(NS(=O)(=O)c1ccc(C)cc1)C(=O)N1CCN(c2ccccn2)CC1 (stereo not given)	i	i	i	i	80	i	i	nt	nt
C=CCC[C@@H](Cc1ccc(F)cc1)C(=O)OC[C@@H](Cc1c[nH]c2ccccc12)NC(=O)[C@@H](CC=C)CC(=O)N[C@@H](CO)Cc1ccccc1	i	i	i	i	i	nt	nt	nt	nt
CCC(C(=O)OCC(=O)Nc1cc(Cl)cc(Cl)c1)c1ccccc1 (stereo not given)	i	12.0	i	18.6	42.1	i	i	23.4	12.3
CNC(=O)c1[nH]cnc1C(=O)N[C@@H](Cc1ccccc1)C(=O)OC(C)(C)C	i	i	i	i	i	nt	nt	nt	nt
CC(OC(=O)CCCCCN=C1NS(=O)(=O)c2ccccc21)C(=O)Nc1cc(Cl)cc(Cl)c1 (stereo not given)	i	18	i	15	29	i	i	i	15
